AmpC detergent: AmpC beta-lactamase inhibition with detergent present | P00811 | AmpC hydrolysis of nitrocefin, absorbance 480 nm, 0.01% Triton | Potency, µM (top dose mostly 114 µM), inactives show at the highest dose activity change, negative = inhibition, hits mostly inhibitors | 0.041% of 370,000 active | AID 485294;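 further: 0% = no-compound wells and -100% = no-enzyme wells; nearly all actives have a fitted effect of over 25% in size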
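20 mM phosphate pH 7.0 + 0.01% (detergent screen) or 0.0001% Triton X-100; 5.3 nM AmpC reagent; cpd preinc 15 min RT; nitrocefin (800 uM stock) to start; A480 q20 s × 4 min; Activity was normalised to no-enzyme and no-compound control wells.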
AmpC no deterg: blocks E. coli AmpC beta-lactamase in detergent-free assay. AmpC nitrocefin hydrolysis, absorbance 480 nm, 0.0001% Triton. Potency, µM (titrated, usually from 57.1 µM), inactives show at the highest dose activity change, negative = inhibition, most hits filed as inhibitors. 0.52% of 330,000 active. AID 485341;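 further: plate controls were no compound for no effect and no enzyme for full effect; nearly all actives have a fitted effect of over 20% in size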
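20 mM phosphate pH 7.0 + 0.01% (detergent screen) or 0.0001% Triton X-100; 5.3 nM AmpC reagent; cpd preinc 15 min RT; nitrocefin (800 uM stock) to start; A480 q20 s × 4 min; Activity was normalised to no-enzyme and no-compound control wells.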
LmPK inh: LmPK (Leishmania mexicana) enzyme inhibition; Q27686; purified LmPK, Kinase-Glo ATP luminescence, 1 h; Potency, µM (titrated, usually from 57.5 µM), without a hit: at the top dose activity change, negative = inhibition, usual class: inhibitors; 0.37% of 290,000 active; AID 1721
Target sequence (Q27686 whole entry, looked up): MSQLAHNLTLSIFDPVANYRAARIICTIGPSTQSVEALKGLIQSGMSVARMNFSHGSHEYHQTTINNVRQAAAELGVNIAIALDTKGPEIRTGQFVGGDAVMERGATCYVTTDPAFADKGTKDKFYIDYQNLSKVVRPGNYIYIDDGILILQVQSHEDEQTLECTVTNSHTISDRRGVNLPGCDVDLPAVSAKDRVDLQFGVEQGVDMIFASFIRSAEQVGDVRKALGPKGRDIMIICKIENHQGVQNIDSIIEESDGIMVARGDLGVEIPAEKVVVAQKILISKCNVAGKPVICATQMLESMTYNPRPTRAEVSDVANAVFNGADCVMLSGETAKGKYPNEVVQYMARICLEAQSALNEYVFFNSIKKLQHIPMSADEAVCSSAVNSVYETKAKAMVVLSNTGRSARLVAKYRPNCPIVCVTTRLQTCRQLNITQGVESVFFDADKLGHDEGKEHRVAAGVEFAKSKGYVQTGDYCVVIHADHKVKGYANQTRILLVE
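Screened at intermediate enzyme activity to detect both inhibitors and activators: LmPK at 0.1 nM, with a 0.5 nM enzyme column as activation reference. PEP 0.5 mM, ADP 0.1 mM; ATP detected by luminescence after 1 h.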
AMA1 RON2 block: AMA1-RON2 (P. falciparum) interaction inhibition. AlphaScreen AMA1-biotinylated RON2 peptide binding. 0.2% of 360,000 active. Potency, µM (top dose mostly 58.2 µM), for the others: at the top dose activity change, negative = inhibition, usual class: inhibitors. AID 720542;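 further: 0% = vehicle wells and -100% = peptide control; nearly all actives have a fitted effect of over 45% in size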
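AMA1 (3D7) with his tag at 25 nM final met compounds first, then biotinylated RON2 peptide at 25 nM; detection used donor plus acceptor beads, 10 µg/mL apiece, read by AlphaScreen after 30 min at room temperature.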
Giardia FBPA inh-1: Giardia lamblia aldolase inhibition; 0.71% of 290,000 active; AID 2451; purified Giardia FBPA; Potency, µM (top dose mostly 59.6 µM), for inactives: at the highest dose activity, negative = inhibition, hits mostly inhibitors; further: nearly all actives have a fitted effect of over 55% in size
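Giardia FBPA (40 nM reagent) was preincubated 10 min at RT with compound (up to 57.5 uM final), then substrate plus GAPDH/TPI/NAD/arsenate coupling system with diaphorase/resazurin was added; resorufin fluorescence (525/598 nm) was read after 20 min.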
Giardia growth: inhibitors of Giardia lamblia growth | Giardia lamblia trophozoite growth inhibition | Potency, µM (highest dose often 57.5 µM), for inactives: at the top dose activity change, negative = inhibition, hits mostly inhibitors | shares compounds with Giardia FBPA inh-1 | 5% of 1,500 active | AID 2785;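 further: trophozoites exposed to compound for 48 h at 37 °C; nearly all actives have a fitted effect of over 70% in size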
Mammal cell tox: mammalian cytotoxicity of Giardia aldolase inhibitor hits | shares compounds with Giardia FBPA inh-1 | mammalian cell viability counter-screen, qHTS | Potency, µM (top dose mostly 57.5 µM), for the others: at the top dose viability change, negative = toxicity, most hits filed as inhibitors | 4% of 1,500 active | AID 2786;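 further: Chinese hamster ovary cells used as mammalian cytotoxicity surrogate; viability measured as cellular ATP by luminescence; compound exposure lasted 48 h before reading; nearly all actives have a fitted effect of over 60% in size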
Giardia FBPA inh-2: confirmation of Giardia fructose-bisphosphate aldolase inhibitors | shares compounds with Giardia FBPA inh-1 | purified Giardia aldolase enzyme activity, qHTS | Potency, µM (top dose mostly 57.5 µM), inactives show top-dose activity change, negative = inhibition, actives largely listed as inhibitors | 5% of 1,500 active | AID 2787; further: nearly all actives have a fitted effect of over 45% in size
Rabbit aldolase: rabbit FBP aldolase inhibition by Giardia aldolase hits; 4% of 1,500 active; Potency, µM (top dose mostly 57.5 µM), without a hit: at the top dose activity, negative = inhibition, most hits filed as inhibitors; Rabbit muscle FBPA enzyme inhibition, selectivity counter-screen; AID 2794; shares compounds with Giardia FBPA inh-1; further: nearly all actives have a fitted effect of over 60% in size
GAPDH coupling: GAPDH inhibition flagged for Giardia aldolase hits; shares compounds with Giardia FBPA inh-1; GAPDH coupling enzyme counterscreen, biochemical, qHTS; Potency, µM (highest dose often 57.5 µM), for inactives: at the highest dose activity change, negative = inhibition, usual class: inhibitors; 6% of 1,500 active; AID 2795; further: nearly all actives have a fitted effect of over 55% in size
Numbers without * were called inactive; ? = inconclusive; · = not tested or not shown; [ ] = dose if it differs, or a comment. In the library only some 1.3% were active in any assay of this set; here they are far more common. The call rests on the fitted dose curve; in most records, active means well fitted curve in the direction sought with a large enough effect; inconclusive means small, poorly fitted or top-dose-only effect, or another doubt; inactive means no such curve, though single readings can be large; an effect the other way counts as inactive or inconclusive. Unless noted, on the % scale 0 is the no-effect control and ±100 the full control effect; potency means the concentration at half of the fitted maximal effect.

SMILES	AmpC detergent	AmpC no deterg	LmPK inh	AMA1 RON2 block	Giardia FBPA inh-1	Giardia growth	Mammal cell tox	Giardia FBPA inh-2	Rabbit aldolase	GAPDH coupling
COc1ccc(CCn2c(NN=C(C)C)nc3c2c(=O)[nH]c(=O)n3C)cc1	-13%	-2%	-4%	107%	2.8µM*	-7%[38.3 µM]	-21%	13µM*	?	14µM*
Cc1c(NC(=O)c2cc3ccccc3o2)cccc1-c1nc2ccccc2o1	5%	·	·	·	·	·	·	·	·	·
Cc1ccc(C(=O)NNC(=S)NC(=O)c2ccc(Cl)cc2Cl)cc1	-8%	-36%	0%	50%	?	-33%[38.3 µM]	?	10%	4%	11%
CCc1nc2ccc(C(=O)NCCCN3CCCC3=O)cn2c1N(CC)CCOC	·	·	·	-5%	·	·	·	·	·	·
O=C(CCn1c(=O)oc2ccccc21)NCCN1CCc2ccccc2C1	?	-1%	1%	-10%	16µM*	0%[10.4 µM]	23%	1%	1%	5%
Cc1cc(C)c2c(NC(=S)NC(=O)c3ccccc3)nn(C)c2n1	?	20%	1%	6%	18µM*	-12%[10.4 µM]	-12%	10%	5%	10%
CCn1cc(Cl)c(C(=O)Nc2nccs2)n1	4%	-6%	-3%	11%	4µM*	-8%[10.4 µM]	-4%	1%	3%	8%
CCOCCCn1c(=N)c(C(=O)NCc2cccnc2)cc2c(=O)n3ccccc3nc21	8%	·	·	·	·	·	·	·	·	·
CC(C)NCC(=O)Nc1c2c(nc3ccccc13)CCC2	6%	-19%	-9%	5%	18µM*	9%[10.4 µM]	-7%	2%	3%	12%
N#Cc1ccccc1NC(=S)NC(=O)c1cccs1	-12%	-20%	-5%	103%	10µM*	?	-13%	?	?	?
Cc1cccc(OCC(=O)N(Cc2ccccc2)c2c(N)n(Cc3ccccc3)c(=O)[nH]c2=O)c1	4%	-24%	·	7%	·	·	·	·	·	·
CC1=NOC(=O)/C1=C\c1ccc(-c2ccc(Br)cc2C(=O)O)o1	-1%	-30%	10%	3%	5µM*	-17%[38.3 µM]	-1%	-12%	-10%	-7%
O=C(NCCc1ccccc1)c1ccc(S(=O)(=O)N2CCCCC2)cc1	·	·	·	-3%	·	·	·	·	·	·
Cn1c(=S)c2[nH]c(SCCN3CCCC3)nc2n(C)c1=O	-6%	0%	4%	81%	11µM*	11%[10.4 µM]	19%	1%	-3%	2%
COc1ccc(CCCC(=O)N/N=C/c2ccccc2OC)cc1	-1%	-16%	8%	22%	16µM*	-12%[10.4 µM]	-12%	?	40µM*	25µM*
COc1ccc(-c2cnc(C(N)=O)c(=O)[nH]2)cc1	·	·	·	16%	·	·	·	·	·	·
COC(=O)c1ccc(N=Nc2c(C)[nH]n(-c3ccccc3)c2=O)cc1	3%	-25%	4%	?	13µM*	-24%	18%	8%	-2%	8%
O=C(Nc1ccc2c(c1)OCCO2)C(C1CC1)n1c(=O)c(-c2cc3ccccc3[nH]2)nc2ccccc21 (configuration not stated)	·	·	·	26%	·	·	·	·	·	·
COc1ccc2[nH]c3c(=O)n(CCc4ccccc4)cnc3c2c1	0%	-6%	1%	-2%	3%	·	·	·	·	·
O=C(C1=NN[C@@H]2C(=O)N(c3cccc(F)c3)C(=O)[C@H]12)c1cnccn1	1%	-15%	1%	30%	16µM*	?	-9%	0%	6%	10%
O=[N+]([O-])c1cccc(S(=O)(=O)c2ccc(N3CCCCC3)c([N+](=O)[O-])c2)c1	-5%	-44%	4%	-30%	1%	·	·	·	·	·
Cc1cc(Br)cc2c1N(Cc1ccccc1OC(C)C)C(=O)C2=O	27%	·	·	·	·	·	·	·	·	·
COC(=O)c1c(NC(C)=O)sc2c1CCN(Cc1ccccc1)C2	-7%	26%	-2%	3%	?	·	·	·	·	·
CCOc1cc(/C=C2\SC(N)=NC2=O)ccc1O	6%	-30%	-7%	113%	7.9µM*	-14%[10.4 µM]	-4%	-12%	-1%	1%

Source: PubChem BioAssay (National Center for Advancing Translational Sciences (NCATS))
